Reference: the supplement of paper PMC11732987, “Enantioselective OTUD7B fragment discovery through chemoproteomics screening and high-throughput optimisation” (Communications Chemistry, 2025)

Key:
Test in all cases: log2 ratio of Biotin-Ahx-Ub-VS probe labelling (fragment/DMSO); higher = less target engagement (more negative = stronger competition), active = hit call of the paper (q ≤ 0.05, log2 ratio ≤ -1)
Conditions in all cases: compound concentration: 200 uM; treatment time: 3 h
[1] = target: T1, USP19 (UniProt O94966)
T1 sequence (whole entry): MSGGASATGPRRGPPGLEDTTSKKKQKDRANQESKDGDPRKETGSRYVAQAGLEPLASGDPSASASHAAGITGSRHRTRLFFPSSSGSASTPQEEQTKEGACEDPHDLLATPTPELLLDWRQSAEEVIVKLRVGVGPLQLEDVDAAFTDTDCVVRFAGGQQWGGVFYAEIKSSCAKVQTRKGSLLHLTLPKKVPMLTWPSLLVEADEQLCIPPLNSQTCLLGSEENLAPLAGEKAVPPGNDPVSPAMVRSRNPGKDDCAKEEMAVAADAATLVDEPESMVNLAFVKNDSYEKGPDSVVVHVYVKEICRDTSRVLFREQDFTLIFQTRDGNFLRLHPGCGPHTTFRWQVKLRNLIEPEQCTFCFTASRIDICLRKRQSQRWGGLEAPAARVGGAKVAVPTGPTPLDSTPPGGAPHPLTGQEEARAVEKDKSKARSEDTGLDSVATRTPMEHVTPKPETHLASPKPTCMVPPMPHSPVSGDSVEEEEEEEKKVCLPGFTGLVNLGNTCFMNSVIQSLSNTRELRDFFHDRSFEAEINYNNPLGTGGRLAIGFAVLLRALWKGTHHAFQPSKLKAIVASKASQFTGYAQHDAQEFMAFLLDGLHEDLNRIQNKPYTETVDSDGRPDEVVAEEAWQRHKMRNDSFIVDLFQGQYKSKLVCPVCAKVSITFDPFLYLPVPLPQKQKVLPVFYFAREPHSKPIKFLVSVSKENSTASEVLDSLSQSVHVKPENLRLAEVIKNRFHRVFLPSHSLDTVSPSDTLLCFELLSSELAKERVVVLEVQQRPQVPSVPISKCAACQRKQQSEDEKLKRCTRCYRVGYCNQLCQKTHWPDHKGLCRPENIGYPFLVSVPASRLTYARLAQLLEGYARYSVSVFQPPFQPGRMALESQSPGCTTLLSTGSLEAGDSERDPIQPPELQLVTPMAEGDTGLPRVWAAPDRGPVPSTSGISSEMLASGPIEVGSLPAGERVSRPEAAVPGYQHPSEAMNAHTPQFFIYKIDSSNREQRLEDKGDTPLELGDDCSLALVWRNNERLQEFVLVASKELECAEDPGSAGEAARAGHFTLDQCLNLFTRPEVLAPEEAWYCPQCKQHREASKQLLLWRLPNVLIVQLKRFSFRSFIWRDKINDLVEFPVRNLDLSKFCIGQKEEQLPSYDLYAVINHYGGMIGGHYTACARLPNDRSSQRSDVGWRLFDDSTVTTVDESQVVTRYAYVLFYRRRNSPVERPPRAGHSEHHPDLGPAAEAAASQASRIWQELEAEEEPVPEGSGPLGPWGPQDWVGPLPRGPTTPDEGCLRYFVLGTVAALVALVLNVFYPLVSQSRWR
Summary of the method: (§1)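 Labelled DUBs from HEK293T lysate were NeutrAvidin-enriched, digested with LysC and trypsin, and run by diaPASEF LC-MS/MS. Before that, each 495 µg sample in Tris/CHAPS/IGEPAL buffer with protease inhibitors was treated in triplicate with fragment at 200 µM or vehicle for 3 h, then with Biotin-Ahx-Ub-VS at 0.5 µM final for 1 h. Values are average log2 ratios of fragment over vehicle by unpaired t-test, based on global-median-normalised Spectronaut label-free quantities from proteins with ≥2 unique peptides.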

[2] = target: USP24 (UniProt Q9UPU5)
Chain of USP24 (Q9UPU5 whole entry): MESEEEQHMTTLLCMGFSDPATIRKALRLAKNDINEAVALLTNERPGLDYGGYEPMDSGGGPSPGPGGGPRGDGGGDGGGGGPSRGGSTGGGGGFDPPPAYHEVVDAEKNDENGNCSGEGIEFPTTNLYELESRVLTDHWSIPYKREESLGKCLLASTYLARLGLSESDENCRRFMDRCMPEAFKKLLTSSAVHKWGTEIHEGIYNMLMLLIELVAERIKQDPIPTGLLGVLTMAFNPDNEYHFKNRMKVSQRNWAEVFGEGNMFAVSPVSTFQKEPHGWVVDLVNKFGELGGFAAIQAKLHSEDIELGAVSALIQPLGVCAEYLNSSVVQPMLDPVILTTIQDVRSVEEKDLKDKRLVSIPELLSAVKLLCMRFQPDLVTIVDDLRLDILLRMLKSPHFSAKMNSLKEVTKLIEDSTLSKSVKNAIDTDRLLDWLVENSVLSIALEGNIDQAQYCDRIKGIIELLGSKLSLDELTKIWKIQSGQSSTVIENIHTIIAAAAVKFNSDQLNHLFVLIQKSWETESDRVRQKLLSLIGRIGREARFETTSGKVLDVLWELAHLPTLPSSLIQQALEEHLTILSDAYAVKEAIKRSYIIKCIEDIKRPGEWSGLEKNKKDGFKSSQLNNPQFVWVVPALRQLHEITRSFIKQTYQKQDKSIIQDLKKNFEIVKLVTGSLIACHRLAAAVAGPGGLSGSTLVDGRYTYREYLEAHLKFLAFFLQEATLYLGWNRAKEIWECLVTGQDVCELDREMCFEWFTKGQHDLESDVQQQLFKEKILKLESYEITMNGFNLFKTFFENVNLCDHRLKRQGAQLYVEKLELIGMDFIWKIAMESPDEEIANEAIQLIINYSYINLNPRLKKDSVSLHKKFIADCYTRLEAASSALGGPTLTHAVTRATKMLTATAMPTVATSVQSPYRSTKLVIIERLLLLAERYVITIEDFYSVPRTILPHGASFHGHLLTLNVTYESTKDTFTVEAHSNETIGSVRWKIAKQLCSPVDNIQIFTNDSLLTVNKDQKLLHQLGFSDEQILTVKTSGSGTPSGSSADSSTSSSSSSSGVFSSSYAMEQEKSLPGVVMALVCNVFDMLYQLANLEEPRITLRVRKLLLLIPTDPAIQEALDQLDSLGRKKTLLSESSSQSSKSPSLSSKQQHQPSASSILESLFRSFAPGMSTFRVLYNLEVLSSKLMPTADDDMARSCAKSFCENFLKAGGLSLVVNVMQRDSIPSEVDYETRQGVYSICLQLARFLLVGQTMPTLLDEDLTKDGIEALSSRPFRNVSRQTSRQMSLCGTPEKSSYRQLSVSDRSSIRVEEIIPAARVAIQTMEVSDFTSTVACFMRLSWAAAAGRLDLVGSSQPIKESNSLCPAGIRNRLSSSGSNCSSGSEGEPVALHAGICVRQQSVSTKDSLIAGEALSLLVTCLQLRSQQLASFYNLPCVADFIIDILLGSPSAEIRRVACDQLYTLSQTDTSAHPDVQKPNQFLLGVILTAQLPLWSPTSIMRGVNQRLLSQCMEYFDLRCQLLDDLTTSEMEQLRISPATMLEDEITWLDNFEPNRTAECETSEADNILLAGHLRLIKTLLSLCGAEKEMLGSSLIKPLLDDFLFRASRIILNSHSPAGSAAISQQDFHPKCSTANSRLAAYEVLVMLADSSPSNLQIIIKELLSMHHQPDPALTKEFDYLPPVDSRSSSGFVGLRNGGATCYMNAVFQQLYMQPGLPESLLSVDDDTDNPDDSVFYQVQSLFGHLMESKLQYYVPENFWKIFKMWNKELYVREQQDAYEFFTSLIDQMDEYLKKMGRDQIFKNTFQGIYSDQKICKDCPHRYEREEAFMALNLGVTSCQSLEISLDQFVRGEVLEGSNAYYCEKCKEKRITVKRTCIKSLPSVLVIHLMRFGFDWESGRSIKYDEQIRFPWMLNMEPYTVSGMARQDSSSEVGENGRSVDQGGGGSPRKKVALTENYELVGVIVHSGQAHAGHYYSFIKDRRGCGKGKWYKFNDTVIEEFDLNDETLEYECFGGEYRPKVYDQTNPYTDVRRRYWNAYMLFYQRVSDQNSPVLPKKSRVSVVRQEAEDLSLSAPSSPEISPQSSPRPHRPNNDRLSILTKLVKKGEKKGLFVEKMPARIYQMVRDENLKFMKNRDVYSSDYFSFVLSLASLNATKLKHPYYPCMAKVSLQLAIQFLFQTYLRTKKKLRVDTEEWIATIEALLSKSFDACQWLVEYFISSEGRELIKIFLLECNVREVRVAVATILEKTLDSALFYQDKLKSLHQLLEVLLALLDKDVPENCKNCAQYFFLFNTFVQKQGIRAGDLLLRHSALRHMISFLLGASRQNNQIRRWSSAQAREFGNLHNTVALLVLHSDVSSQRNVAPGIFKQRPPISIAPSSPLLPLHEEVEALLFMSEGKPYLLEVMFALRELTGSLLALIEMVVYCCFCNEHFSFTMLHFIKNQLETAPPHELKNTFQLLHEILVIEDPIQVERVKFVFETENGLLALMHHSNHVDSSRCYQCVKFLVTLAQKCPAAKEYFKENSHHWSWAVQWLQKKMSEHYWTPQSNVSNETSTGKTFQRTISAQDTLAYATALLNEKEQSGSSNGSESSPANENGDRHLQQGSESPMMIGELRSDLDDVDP
Summary of the method: as §1

[3] = target: T2, USP25 (UniProt Q9UHP3)
T2 sequence (whole entry): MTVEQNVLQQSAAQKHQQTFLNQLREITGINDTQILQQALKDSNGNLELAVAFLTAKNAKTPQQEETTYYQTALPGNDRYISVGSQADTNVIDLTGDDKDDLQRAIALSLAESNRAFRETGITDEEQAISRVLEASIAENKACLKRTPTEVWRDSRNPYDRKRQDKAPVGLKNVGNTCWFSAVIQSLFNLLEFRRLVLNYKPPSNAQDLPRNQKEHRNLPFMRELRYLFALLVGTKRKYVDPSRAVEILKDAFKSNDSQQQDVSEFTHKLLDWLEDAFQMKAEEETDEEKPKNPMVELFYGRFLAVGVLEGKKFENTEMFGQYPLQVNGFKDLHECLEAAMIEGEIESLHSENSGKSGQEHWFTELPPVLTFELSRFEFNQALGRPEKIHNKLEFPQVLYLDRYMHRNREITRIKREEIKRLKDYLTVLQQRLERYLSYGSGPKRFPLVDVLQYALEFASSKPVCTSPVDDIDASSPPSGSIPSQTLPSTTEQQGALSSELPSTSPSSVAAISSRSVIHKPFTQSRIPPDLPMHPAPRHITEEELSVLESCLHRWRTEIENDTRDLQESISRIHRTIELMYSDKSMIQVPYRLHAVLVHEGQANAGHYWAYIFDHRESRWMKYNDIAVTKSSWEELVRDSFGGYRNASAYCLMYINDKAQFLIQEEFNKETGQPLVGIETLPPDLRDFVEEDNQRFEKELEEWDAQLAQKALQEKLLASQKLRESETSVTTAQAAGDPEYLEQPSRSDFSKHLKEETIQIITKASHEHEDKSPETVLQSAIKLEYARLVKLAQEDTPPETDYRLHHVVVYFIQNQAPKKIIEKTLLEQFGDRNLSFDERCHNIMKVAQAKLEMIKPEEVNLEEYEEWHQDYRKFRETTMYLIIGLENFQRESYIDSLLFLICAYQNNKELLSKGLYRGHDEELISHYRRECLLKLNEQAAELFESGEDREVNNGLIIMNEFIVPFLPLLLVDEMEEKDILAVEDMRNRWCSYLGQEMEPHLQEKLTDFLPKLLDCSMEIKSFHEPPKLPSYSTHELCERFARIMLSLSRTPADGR
Summary of the method: as §1

[4] = target: T3, USP28 (UniProt Q96RU2)
T3 sequence (whole entry): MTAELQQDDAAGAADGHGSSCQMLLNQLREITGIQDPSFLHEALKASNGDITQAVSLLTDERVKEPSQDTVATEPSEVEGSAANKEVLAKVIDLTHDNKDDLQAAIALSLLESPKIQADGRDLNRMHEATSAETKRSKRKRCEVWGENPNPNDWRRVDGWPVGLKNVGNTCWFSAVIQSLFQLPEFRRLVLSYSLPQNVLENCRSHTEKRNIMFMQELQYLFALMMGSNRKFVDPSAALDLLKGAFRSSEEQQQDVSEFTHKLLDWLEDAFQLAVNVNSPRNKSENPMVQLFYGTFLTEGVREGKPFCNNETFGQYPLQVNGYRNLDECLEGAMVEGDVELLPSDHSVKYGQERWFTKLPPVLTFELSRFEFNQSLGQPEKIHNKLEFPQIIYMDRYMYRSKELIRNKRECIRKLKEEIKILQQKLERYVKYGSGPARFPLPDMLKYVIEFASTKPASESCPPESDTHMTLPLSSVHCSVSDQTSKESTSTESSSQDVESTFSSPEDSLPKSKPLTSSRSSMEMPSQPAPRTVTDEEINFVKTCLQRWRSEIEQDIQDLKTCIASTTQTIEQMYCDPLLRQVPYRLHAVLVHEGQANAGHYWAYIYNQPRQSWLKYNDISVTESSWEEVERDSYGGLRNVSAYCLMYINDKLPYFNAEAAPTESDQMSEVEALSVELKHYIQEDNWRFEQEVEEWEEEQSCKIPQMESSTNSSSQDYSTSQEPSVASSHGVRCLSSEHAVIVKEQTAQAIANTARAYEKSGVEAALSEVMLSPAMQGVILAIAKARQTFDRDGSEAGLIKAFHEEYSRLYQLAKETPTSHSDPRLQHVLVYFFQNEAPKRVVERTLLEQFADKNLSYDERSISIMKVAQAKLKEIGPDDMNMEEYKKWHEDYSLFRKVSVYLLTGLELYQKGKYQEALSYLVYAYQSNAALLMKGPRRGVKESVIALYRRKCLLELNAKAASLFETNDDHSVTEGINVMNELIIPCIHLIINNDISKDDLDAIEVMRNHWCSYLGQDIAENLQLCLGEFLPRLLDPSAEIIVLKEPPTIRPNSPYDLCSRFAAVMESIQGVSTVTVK
Summary of the method: as §1

Measured: log2 ratio of Biotin-Ahx-Ub-VS probe labelling

O=C(CCl)Nc1nnc(CC(F)(F)F)o1
inactive: [1] -0.39 | [2] -0.372 | [3] -0.777 | [4] -0.479
